Screens (PubChem)
Only some compounds are listed: those with a hit (about 3.1% of all), similar ones and a draw of the others.
GDH-TPI counter-1 = counter-screen for M. tuberculosis FBA inhibitors: GDH-TPI coupled enzymes | GDH-TPI coupled enzyme counterscreen, NADH absorbance | inhibition, % at 4.8 µM | hit rate 1.2% among 360,000; in the data active = inhibition above about 30%;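 also: 0% = DMSO wells and 100% = wells lacking the enzyme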
FBA Mtb inh = Mtb fructose-bisphosphate aldolase inhibition; P9WQA3; hit rate 2.3% among 360,000; purified M. tuberculosis FBA, fluorescence read-out; AID 588726; inhibition, % at 1 µM;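 also: 0% = vehicle and 100% = reference inhibitor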
Target sequence (P9WQA3 whole entry, looked up): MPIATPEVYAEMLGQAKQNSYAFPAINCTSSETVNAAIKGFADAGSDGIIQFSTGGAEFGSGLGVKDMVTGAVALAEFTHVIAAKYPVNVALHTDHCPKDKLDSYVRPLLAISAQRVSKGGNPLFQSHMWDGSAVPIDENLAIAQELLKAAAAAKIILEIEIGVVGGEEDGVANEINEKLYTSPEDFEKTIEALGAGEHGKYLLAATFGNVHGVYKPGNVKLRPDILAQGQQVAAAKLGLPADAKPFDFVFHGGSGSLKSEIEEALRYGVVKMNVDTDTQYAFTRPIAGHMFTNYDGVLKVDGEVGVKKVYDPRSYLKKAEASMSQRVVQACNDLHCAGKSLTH
BioA inh = inhibitors of Mycobacterium tuberculosis BioA enzyme | purified M. tuberculosis BioA enzyme, plate reader | inhibition, % at 9.99 µM | hit rate 0.096% among 360,000; in the data active = inhibition above about 40%
3CLpro inhibitor = SARS-CoV 3CLpro protease inhibition. P0C6X7. recombinant SARS-CoV 3CLpro, quenched FRET peptide cleavage. inhibition, % at 6 µM. hit rate 0.14% among 290,000. AID 1706; in the data active = inhibition above about 12%
FadD28 FP inh = inhibitors of Mycobacterium tuberculosis FadD28 bisubstrate binding; FadD28 bisubstrate probe binding, fluorescence polarization; inhibition, % at 12.5 µM; hit rate 0.22% among 360,000; in the data active = inhibition above about 8.5%, passing the limit was not always enough
Mtb FBA inh conf = confirmation of M. tuberculosis fructose-bisphosphate aldolase inhibitors | shares compounds with FBA Mtb inh | purified M. tuberculosis FBA, fluorescence read-out | inhibition, % at 1 µM | hit rate 78% among 5,600;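 also: 0% = vehicle wells and 100% = reference inhibitor wells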
GDH-TPI counter-2 = counter-screen for M. tuberculosis FBA inhibitors: GDH-TPI coupled enzyme inhibition | GDH-TPI coupled enzyme counterscreen, fluorescence | AID 652141 | shares compounds with FBA Mtb inh | hit rate 81% among 5,600 | inhibition, % at 1 µM; in the data active = inhibition above about 10%
* marks the source's active call; other numbers are inactive results; / = no result given; + = active, no number. Rule as the data show it, unless noted: active = inhibition above about 27%; inactive = the rest.

SMILES	GDH-TPI counter-1	FBA Mtb inh	BioA inh	3CLpro inhibitor	FadD28 FP inh	Mtb FBA inh conf	GDH-TPI counter-2
Cc1csc2ncc(C(=O)NCc3ccccn3)c(=O)n12	36*	65*	2	1	0	175*	147*
CCOc1ccc(-c2cc(C(=O)N3CCCC3)c3ccccc3n2)cc1	9	91*	-2	1	-3	152*	131*
Cc1c(C(=O)Nc2ccc(F)cc2)c2ccccn2c1CCc1ccncc1	20	32*	/	-3	2	+	+
C=CCNC(=O)C(C#N)c1nc2ccccc2nc1N1CCCCCC1 (configuration not stated)	15	41*	/	-1	-2	+	+
CCc1cccc(NC(=S)Nc2cccc3ccccc23)c1	7	46*	-1	7	-1	86*	77*
C[C@@H]1CN([C@@H](C)CO)C(=O)c2c(c3ccccc3n2C)-c2ccccc2CO[C@@H]1CN(C)C(=O)Nc1ccc2c(c1)OCO2	/	/	-2	/	/	/	/
COc1ccc2[nH]c(C(=O)NCCCn3ccnc3)cc2c1	0	86*	-3	-3	1	125*	90*
COc1ccc(/C=N/NC(=O)CCCCCNC(=O)c2ccccc2)cc1	0	4	/	-1	-3	/	/
Cc1ccccc1NC(=O)NNC(=O)c1ccc2ccccc2c1O	13	31*	0	5	/	55*	36*
O=c1c2ccccc2nc(/C=C/c2ccc(Br)cc2)n1CCCO	22	0	1	3	-3	/	/
O=C(NCC1CCCO1)C1c2ccccc2C(=O)N1C1CCCCCC1 (configuration not stated)	-12	41*	0	5	-3	112*	97*
O=C(NCCCN1CCOCC1)c1cc(-c2ccc(Cl)s2)nc2ccccc12	14	64*	-2	/	-1	172*	145*
CN(C)c1ccc(/C=N/NC(=O)Cn2nnc3ccccc32)cc1	30	15	/	10	-2	/	/
Cc1ccc(S(=O)(=O)N(C)C[C@@H]2OCCCC[C@H](C)Oc3ccc(NC(=O)NC(C)C)cc3C(=O)N([C@H](C)CO)C[C@@H]2C)cc1	/	/	1	/	/	/	/
Cc1cc(N2CCOCC2)nc2ccc(NC(=O)C3CCCCC3)cc12	2	13	2	/	-3	/	/
CCn1cc(C(=O)O)c(=O)c2cc(F)c(N3CCN(S(=O)(=O)c4ccc(NC(C)=O)cc4)CC3)cc21	12	50*	/	1	-1	-4	-3
N#Cc1cc(-c2ccccc2)c[nH]c1=O	12	58*	/	2	0	94*	89*
CCCC(=O)NC(=S)Nc1cc(-c2nc3ncccc3o2)ccc1C	1	-1	/	-1	-1	/	/
O=C(OCC(=O)N(CCc1ccccc1)Cc1ccccc1)c1ccccc1NCCO	-8	66*	0	5	-5	164*	106*
COc1ccc(CNC(=O)Cc2c(C(=O)O)[nH]c3ccccc23)c(OC)c1	-4	0	-2	0	0	/	/
COCC(=O)Nc1ccc2c(c1)C(=O)N(C)C[C@H](OC)[C@H](C)CN(C(C)=O)[C@H](C)CO2	/	/	1	/	/	/	/
COCCCNc1ccn2nc(-c3cccc(OCc4ccccc4)c3)cc2n1	-1	11	-2	/	-5	/	/
O=C(O)CCc1nn2c3ccccc3n(Cc3ccccc3F)c2nc1=O	5	37*	8	-5	0	110*	87*
CCCn1c2ccccc2c2nnc(SCC(=O)OCC)nc21	25	52*	-1	-2	-3	38*	64*
CCOC(=O)N1CCN(C(=O)c2cc3c(=O)[nH]c4ccccc4c3s2)CC1	13	10	0	-2	-1	/	/
SMILES	GDH-TPI counter-1	FBA Mtb inh	BioA inh	3CLpro inhibitor	FadD28 FP inh	Mtb FBA inh conf	GDH-TPI counter-2
CCCNc1cc(C)c(C#N)c2nc3ccccc3n12	14	69*	0	-7	-3	55*	45*
CC1OC2(C)OC(=N)C1(C#N)C(C#N)(C#N)C2c1ccccc1 (configuration not stated)	-4	53*	-4	-5	-2	62*	50*
CCC(C)NC(=O)c1ccc2c(c1)N(Cc1ccccc1)C(=O)CS2 (configuration not stated)	4	97*	/	1	-1	68*	78*
COc1ccc(-c2nnc(SCC(=O)N3CCCC3)o2)cc1	-10	1	/	7	/	/	/
Cc1ccc(S(=O)(=O)N(C)C[C@@H]2Oc3c(NC(=O)c4cnccn4)cccc3C(=O)N([C@H](C)CO)C[C@H]2C)cc1	/	/	4	/	/	/	/
CCC(=O)Nc1ccc2c(c1)C(=O)N(C)[C@H]1CC[C@@H](CC(=O)NCCCN(C)C)O[C@H]1CO2	/	/	0	/	/	/	/
O=c1c(-c2ccc(Cl)cc2)coc2c(CN3CCOCC3)c(O)ccc12	25	30*	1	7	-2	30*	19*
O=C(COC(=O)c1ccccc1C(=O)c1ccccc1)Nc1cccc([N+](=O)[O-])c1	5	55*	-1	2	0	85*	74*
Cc1ccc(-c2nnc(-c3ccc(Br)cc3)o2)o1	10	20	-3	-4	0	/	/
CCOc1ccccc1Oc1c(C)oc2c(CN3CCN(CCO)CC3)c(O)ccc2c1=O	15	80*	/	-9	0	-11	-8
CC1(C)Cc2c(C#N)c(NCCO)nc(-c3ccco3)c2CO1	14	59*	-1	-5	-3	32*	20*
C=COC(=O)CSc1nc(-c2cccs2)ccc1C#N	16	30*	-1	3	-1	71*	53*
CC(=O)N1CC2(NC(=O)c3ccccc3N2)c2ccccc21 (configuration not stated)	4	80*	0	0	-2	+	188*
CC(C)C#Cc1ccc2c(c1)O[C@@H](CN(C)CC1CC1)[C@@H](C)CN([C@@H](C)CO)S2(=O)=O	/	/	2	/	/	/	/
CN1CCN(C(=O)Nc2cccc3ccccc23)CC1	-6	40*	-1	-2	-1	10	-6
CO[C@H]1CN(C)C(=O)c2cc(NC(=O)Cc3ccccc3)ccc2OC[C@@H](C)N(CC2CC2)C[C@H]1C	/	/	0	/	/	/	/
O=C(C[C@@H]1C[C@H]2c3cc(NS(=O)(=O)c4ccc(F)cc4)ccc3O[C@H]2[C@@H](CO)O1)NCc1ccncc1	/	/	0	/	/	/	/
COc1ccccc1-c1nnc(NC(=O)OCC(C)C)s1	9	14	-2	-9	0	/	/
COc1ccc(-c2cc(C(=O)N3CCCC(C(F)(F)F)C3)c3ccccc3n2)cc1 (configuration not stated)	19	96*	1	/	-5	-1	-4
COc1cccc(S(=O)(=O)Nc2ccc3c(c2)[C@H]2C[C@@H](CC(=O)NCc4ccccc4F)O[C@@H](CO)[C@H]2O3)c1	/	/	-1	/	/	/	/
